# Source: PubChem BioAssay
# For some assays here: Measured potencies and affinities stand elsewhere. Activity calls are given as the source filed them. Unless noted, how the calls were made is not given here.
# What was measured:
# [1] = antimalarial activity against Dd2 strain (AID 2302;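 active means growth inhibition above 50% at the single 2 µM test dose, taken to imply half-maximal potency below 2 µM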;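 further: 0% = DMSO untreated growth and 100% = chloroquine plus artemisinin killed control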); conditions: P. falciparum Dd2 in RBCs, LDH growth readout, 72 h; at 2 µM; hits give high values
# [2] = human hepatoma cell viability loss – ATP luminescence, cytotoxicity control for P. falciparum antimalarial project, primary screen (AID 2303;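 active means inhibition above 50%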;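 further: 0% = DMSO wells and 100% = digitonin-killed cells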); conditions: HepG2 viability, 24-48 h, at 10 µM, hits give high values
# [3] = target: L-lactate dehydrogenase (Plasmodium falciparum (isolate CDC / Honduras)) (UniProt Q27743); experiment: PfLDH activity inhibition – cell lysate, 3D7 strain, counter-screen for P. falciparum growth inhibition project (AID 2304);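 further: 0% = vehicle and 100% = reference inhibitor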; conditions: P. falciparum 3D7 crude extract, LDH APAD/NBT absorbance; at 2 µM; hits give high values
# Sequence of L-lactate dehydrogenase (Plasmodium falciparum (isolate CDC / Honduras)) (Q27743 whole entry, looked up): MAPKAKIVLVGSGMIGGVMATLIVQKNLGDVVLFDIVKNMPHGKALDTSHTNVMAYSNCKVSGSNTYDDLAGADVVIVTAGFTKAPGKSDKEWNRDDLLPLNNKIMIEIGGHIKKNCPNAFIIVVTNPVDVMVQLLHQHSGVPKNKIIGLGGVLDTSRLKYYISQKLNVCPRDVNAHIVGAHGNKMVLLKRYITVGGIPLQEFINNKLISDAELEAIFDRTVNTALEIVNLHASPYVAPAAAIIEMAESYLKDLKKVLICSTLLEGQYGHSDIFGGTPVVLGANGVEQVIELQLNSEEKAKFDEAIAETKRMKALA
# [4] = inhibition of 3D7 malaria parasite growth – strain 3D7 (AID 2306);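 further: 0% = DMSO wells and 100% = chloroquine plus artemisinin control wells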; conditions: P. falciparum 3D7 erythrocytic growth, LDH absorbance, 72 h; at 2 µM; hits give high values
# [5] = target: Calcium-dependent protein kinase 1 (Plasmodium falciparum (isolate 3D7)) (UniProt P62344); experiment: PfCDPK1 kinase inhibitors, biochemical, TCAMS library (AID 1159585; cut-off not given, nearly all actives have IC50 up to about 0.98 µM;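 further: inhibitors leave more ATP so luminescence rises with inhibition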); conditions: recombinant PfCDPK1, Kinase-Glo ATP depletion luminescence
# Sequence of Calcium-dependent protein kinase 1 (Plasmodium falciparum (isolate 3D7)) (P62344 whole entry, looked up): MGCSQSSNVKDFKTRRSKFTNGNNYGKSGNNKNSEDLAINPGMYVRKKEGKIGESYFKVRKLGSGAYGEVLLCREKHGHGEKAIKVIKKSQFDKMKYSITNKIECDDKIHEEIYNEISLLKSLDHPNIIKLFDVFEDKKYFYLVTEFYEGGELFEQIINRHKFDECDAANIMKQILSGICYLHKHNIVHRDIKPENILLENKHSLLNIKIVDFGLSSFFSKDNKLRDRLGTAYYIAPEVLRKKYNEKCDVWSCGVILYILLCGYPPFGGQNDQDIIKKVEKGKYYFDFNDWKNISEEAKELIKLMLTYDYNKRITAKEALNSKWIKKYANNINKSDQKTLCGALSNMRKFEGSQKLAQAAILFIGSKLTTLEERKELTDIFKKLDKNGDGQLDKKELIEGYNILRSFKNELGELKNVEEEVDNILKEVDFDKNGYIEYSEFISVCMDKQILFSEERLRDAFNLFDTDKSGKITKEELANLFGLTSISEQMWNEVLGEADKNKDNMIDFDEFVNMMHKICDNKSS
# [6] = target: Plasmodium falciparum protein kinase 6 (PK6, PF3D7_1337100) (UniProt Q8IDW1); experiment: PfPK6 kinase inhibitors, biochemical, TCAMS library (AID 1159586); conditions: recombinant PfPK6, Kinase-Glo ATP depletion luminescence
# Sequence of Plasmodium falciparum protein kinase 6 (PK6, PF3D7_1337100) (Q8IDW1 1-305): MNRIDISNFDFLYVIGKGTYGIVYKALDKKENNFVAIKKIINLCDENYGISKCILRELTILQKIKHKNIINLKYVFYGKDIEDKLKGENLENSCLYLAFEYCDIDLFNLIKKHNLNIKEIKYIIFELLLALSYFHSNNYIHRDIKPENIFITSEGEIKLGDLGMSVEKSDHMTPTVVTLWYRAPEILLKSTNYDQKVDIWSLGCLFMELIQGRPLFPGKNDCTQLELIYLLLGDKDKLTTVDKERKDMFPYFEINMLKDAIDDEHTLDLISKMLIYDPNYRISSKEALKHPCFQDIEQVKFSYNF
# [7] = target: Protein kinase 7 (PK7), Plasmodium falciparum 3D7 (PF3D7_0213400) (UniProt Q7YTF7); experiment: inhibition of Plasmodium PK7 catalytic activity – biochemical, TCAMS antimalarial set, Kinase-Glo luminescence (AID 1159587); conditions: recombinant PfPK7, Kinase-Glo ATP depletion luminescence
# Sequence of Protein kinase 7 (PK7), Plasmodium falciparum 3D7 (PF3D7_0213400) (Q7YTF7 1-343): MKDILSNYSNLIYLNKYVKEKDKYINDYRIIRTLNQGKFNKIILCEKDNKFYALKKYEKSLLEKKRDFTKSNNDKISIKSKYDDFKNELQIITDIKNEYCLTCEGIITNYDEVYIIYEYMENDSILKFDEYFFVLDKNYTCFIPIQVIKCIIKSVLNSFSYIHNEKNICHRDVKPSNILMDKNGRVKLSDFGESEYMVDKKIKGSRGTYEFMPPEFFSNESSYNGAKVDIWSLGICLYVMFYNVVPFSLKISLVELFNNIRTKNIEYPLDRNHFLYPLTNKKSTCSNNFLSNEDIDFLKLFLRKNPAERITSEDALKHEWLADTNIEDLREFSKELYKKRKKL
# [8] = target: Calcium-dependent protein kinase 4 (Plasmodium falciparum (isolate 3D7)) (UniProt Q8IBS5); experiment: PfCDPK4 kinase inhibitors, biochemical, TCAMS library (AID 1159588; cut-off not given, nearly all actives have IC50 up to about 0.91 µM); conditions: recombinant PfCDPK4, Kinase-Glo ATP depletion luminescence
# Sequence of Calcium-dependent protein kinase 4 (Plasmodium falciparum (isolate 3D7)) (Q8IBS5 whole entry, looked up): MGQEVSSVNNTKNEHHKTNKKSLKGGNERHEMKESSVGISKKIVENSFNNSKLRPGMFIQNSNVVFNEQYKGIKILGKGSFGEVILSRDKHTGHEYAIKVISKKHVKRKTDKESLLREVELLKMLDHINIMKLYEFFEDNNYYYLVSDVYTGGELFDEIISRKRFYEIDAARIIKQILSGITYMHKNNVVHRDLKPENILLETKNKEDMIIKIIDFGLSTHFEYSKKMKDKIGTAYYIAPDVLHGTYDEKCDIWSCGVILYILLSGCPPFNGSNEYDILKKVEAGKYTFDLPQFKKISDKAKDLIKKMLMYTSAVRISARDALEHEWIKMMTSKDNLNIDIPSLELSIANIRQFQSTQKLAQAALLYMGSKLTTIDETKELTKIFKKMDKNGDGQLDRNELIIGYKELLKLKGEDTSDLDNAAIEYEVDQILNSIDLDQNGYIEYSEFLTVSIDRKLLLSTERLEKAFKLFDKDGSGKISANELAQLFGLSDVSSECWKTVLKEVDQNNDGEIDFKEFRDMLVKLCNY
Structure (SMILES),growth inhibition [1],inhibition [2],inhibition [3],growth inhibition [4],outcome [5],outcome [6],outcome [7],outcome [8]
CCc1cc2c3c(N)nc(N)nc3ccc2n1C(CC)CC,12% (inactive),71% (active),5% (inactive),96% (active),inactive,inactive,inactive,inactive
COc1ccc2nccc([C@@H](O)CN3CCC(NCc4ccc5c(c4)NC(=O)C(C)(C)O5)CC3)c2c1,70% (active),6% (inactive),3% (inactive),100% (active),inactive,inactive,inactive,inactive
Cc1cccc2[nH]c(-c3cccc(-c4cccc(NC(=O)c5cccnc5Cl)c4)c3)nc12,32% (inactive),-1% (inactive),0% (inactive),97% (active),inactive,inactive,inactive,inactive
CC(C)CCN1CCCN(Cc2ccc(C(=O)Nc3ccc(F)c(F)c3)cc2)CC1,27% (inactive),36% (inactive),5% (inactive),88% (active),inactive,inactive,inactive,inactive
N=C(N)c1ccc(C(=O)Nc2cccc(C(=N)N)c2)cc1,82% (active),13% (inactive),-2% (inactive),88% (active),inactive,inactive,inactive,inactive
CCN1C(=O)N(CCC(C)C)C2(CCN(Cc3ccc(OC)cc3O)CC2)C1=O,77% (active),13% (inactive),4% (inactive),89% (active),inactive,inactive,inactive,inactive
O=c1cc(NCCCNC2CCc3c(Cl)cc(Cl)cc32)[nH]c2ccccc12 (stereo unspecified),29% (inactive),3% (inactive),0% (inactive),100% (active),inactive,inactive,inactive,inactive
O=C(Nc1cccc(CN2CCCN(Cc3ccc4c(c3)OCO4)CC2)c1)c1ccc(Cl)c(Cl)c1,10% (inactive),34% (inactive),-2% (inactive),92% (active),inactive,inactive,inactive,inactive
Cc1cc(I)ccc1Nc1nc2nonc2nc1Nc1ccc(I)cc1C,96% (active),78% (active),-2% (inactive),100% (active),inactive,inactive,inactive,inactive
CCC(=O)c1cc(C(=O)NCCc2cccc(OC)c2)ccc1OC,12% (inactive),-7% (inactive),-2% (inactive),83% (active),inactive,inactive,inactive,inactive
Oc1ccc(Nc2ccnc3cc(Cl)ccc23)cc1,97% (active),0% (inactive),0% (inactive),100% (active),inactive,inactive,inactive,inactive
O=C(N1CCN(c2cccc(C(F)(F)F)c2)CC1)C(Cl)(Cl)Cl,35% (inactive),-8% (inactive),2% (inactive),89% (active),inactive,inactive,inactive,inactive
CCCOc1ccc(C=C(CC(=O)O)c2nc3ccccc3s2)cc1OCC,84% (active),7% (inactive),-1% (inactive),89% (active),inactive,inactive,inactive,inactive
Cc1cccc2[nH]c(-c3cccc(-c4cccc(CNCCNC(=O)c5ccnn5C)c4)c3)nc12,71% (active),26% (inactive),-3% (inactive),100% (active),inactive,inactive,inactive,inactive
CC(=O)N(C)c1ccc(C(=O)Nc2cccc(-c3cccc(-c4nc5c(C)cccc5[nH]4)c3)c2)cc1,30% (inactive),11% (inactive),-2% (inactive),89% (active),inactive,inactive,inactive,inactive
Cc1cc(CNCCCCCNCc2cccc([N+](=O)[O-])c2)ccc1O,-2% (inactive),14% (inactive),0% (inactive),98% (active),inactive,inactive,inactive,inactive
Cc1nn(-c2ccccc2)c2sc(C(=O)N(CCCN(C)C)c3nc(-c4ccccc4)cs3)cc12,36% (inactive),99% (active),-2% (inactive),95% (active),inactive,inactive,inactive,inactive
CN1CCN(c2ccnc3ccc(NC(=O)Nc4cccc5c(-c6ccncc6)cccc45)cc23)CC1,100% (active),7% (inactive),1% (inactive),100% (active),inactive,inactive,inactive,inactive
NC(N)=NC(=O)Nc1cc(Cl)c(Cl)c(Cl)c1,100% (active),-2% (inactive),6% (inactive),101% (active),inactive,inactive,inactive,inactive

Structure (SMILES),growth inhibition [1],inhibition [2],inhibition [3],growth inhibition [4],outcome [5],outcome [6],outcome [7],outcome [8]
Cc1ccc(F)c(OC2CCN(c3ccc(C(=O)NC4CC4)cn3)CC2)c1,72% (active),10% (inactive),-2% (inactive),92% (active),inactive,inactive,inactive,inactive
COc1cccc(-c2ccc(O)c(CNCCc3cccc(F)c3)c2)n1,67% (active),-14% (inactive),0% (inactive),96% (active),inactive,inactive,inactive,inactive
C[C@H](Cc1ccc(C(=O)OCCOC(=O)c2ccc(C[C@@H](C)NC[C@H](O)c3cccc(C(F)(F)F)c3)cc2)cc1)NC[C@H](O)c1cccc(C(F)(F)F)c1,86% (active),10% (inactive),-4% (inactive),98% (active),inactive,inactive,inactive,inactive
Cc1cccc2[nH]c(-c3ccc(-c4ccc(NC(=O)Nc5ccc(Cl)cc5)cc4)s3)nc12,100% (active),78% (active),7% (inactive),101% (active),inactive,inactive,inactive,inactive
CCN(CC)CCN(Cc1ccc(-c2ccc(C(F)(F)F)cc2)cc1)C(=O)Cn1c(CCc2cccc(F)c2F)cc(=O)cc1-c1ccccc1,64% (active),33% (inactive),-2% (inactive),94% (active),inactive,inactive,inactive,inactive
O=C(NCc1cccc(F)c1)c1ccc(O)c(-c2cc(Cl)cc(Cl)c2)c1,99% (active),0% (inactive),1% (inactive),99% (active),inactive,inactive,inactive,inactive
O=C(Nc1cccc(C(F)(F)F)c1)c1ccc(S(=O)(=O)NCC2CCCN(CC3CCCCC3)C2)cc1 (stereo unspecified),9% (inactive),26% (inactive),-4% (inactive),95% (active),inactive,inactive,inactive,inactive
Cc1cc(CN2C(=O)C(c3ccccc3)(c3ccccc3)N=C2N)c(C(F)(F)F)o1,84% (active),11% (inactive),4% (inactive),97% (active),inactive,inactive,inactive,inactive
O=C(N[C@@H](Cc1ccccc1)C(=O)NC1CCCCCC1)c1ccc(O)c(-c2cccc(C(F)(F)F)c2)c1,70% (active),-10% (inactive),-1% (inactive),98% (active),inactive,inactive,inactive,inactive
NCC1CCCN1Cc1ccc(-c2cccc(-c3nc4ccc(C(F)(F)F)cc4[nH]3)c2)cc1 (stereo unspecified),97% (active),24% (inactive),1% (inactive),99% (active),inactive,inactive,inactive,inactive
Cc1cccc(C(=O)N2CCN(Cc3cccc(NC(=O)c4cccs4)c3)CC2)c1,95% (active),5% (inactive),0% (inactive),95% (active),inactive,inactive,inactive,inactive
COc1cc(NC(=O)c2cc3c(C)nn(-c4cccc(C(F)(F)F)c4)c3s2)cc(OC)c1OC,50% (active),0% (inactive),3% (inactive),101% (active),inactive,inactive,inactive,inactive
CC(C)c1ncc(-c2ccncc2)c(C2CCC(CNC(=O)c3ccncc3)CC2)n1 (stereo unspecified),49% (inactive),-6% (inactive),4% (inactive),85% (active),inactive,inactive,inactive,inactive
CCNc1cc(C(=O)N[C@@H](Cc2ccccc2)[C@H](O)CNCCc2ccccc2)cc(N2CCCCS2(=O)=O)c1,91% (active),14% (inactive),7% (inactive),98% (active),inactive,inactive,inactive,inactive
CC(C)(C)OC(=O)NCc1ccc(Nc2nnc(-c3cccc(C(=O)NCCC(c4ccccc4)c4ccccc4)c3)o2)cc1,89% (active),-4% (inactive),-2% (inactive),100% (active),inactive,inactive,inactive,inactive
CCCC(=O)Nc1ccc(Cl)c(NC(=O)COc2cc(C)ccc2C(C)C)c1,67% (active),2% (inactive),0% (inactive),87% (active),inactive,inactive,inactive,inactive
CCN(CC)CCCN(C(=O)c1cc2c(C)nn(-c3ccccc3)c2s1)c1nc(-c2ccc(OC)cc2)cs1,32% (inactive),12% (inactive),-7% (inactive),89% (active),inactive,inactive,inactive,inactive
O=C(Nc1cccc(-c2csc(-c3nc4ccccc4[nH]3)c2)c1)c1cc(=O)c2ccccc2[nH]1,39% (inactive),41% (inactive),-2% (inactive),98% (active),inactive,inactive,inactive,inactive
